# In the library only some 4.2% were active in any assay of this set; here they are far more common.
# FBA Mtb inh: Mtb FBA enzyme inhibitors, primary screen, biochemical, fluorescence, strain H37Rv. AID 588726, 2011. 360,000 compounds, 2.3% hits. inhibition, % at 1 µM. Fructose-bisphosphate aldolase (Mycobacterium tuberculosis (strain ATCC 25618 / H37Rv)), …. purified M. tuberculosis FBA, fluorescence read-out; in the data active means inhibition above about 27%;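 further: 0% = vehicle and 100% = reference inhibitor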
# CCHF vOTU inh: CCHFV vOTU protease inhibitors, primary screen, biochemical, Pep-AMC substrate, fluorescence | AID 651958, 2012 | Crimean-Congo hemorrhagic fever virus L polyprotein viral ovarian tumor (vOTU) protease … | 370,000 compounds, 0.55% hits | inhibition, % at 11.5 µM; further: 0% = vehicle wells with enzyme and 100% = no enzyme wells
# RecA splice inh: Mtb RecA intein splicing inhibitors, primary screen, biochemical, fluorescence, HTS | Protein RecA (Mycobacterium tuberculosis (strain ATCC 25618 / H37Rv)), P9WHJ3 | cell-free RecA intein splicing | inhibition, % (concentration not given with the values) | 290,000 compounds, 0.75% hits | AID 2221, 2009; in the data active means inhibition above about 30%;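 further: 0% = vehicle wells and 100% = reference inhibitor control wells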
# GDH-TPI counter-1: GDH-TPI coupling enzyme inhibitors, primary screen, artefact control for M. tuberculosis FBA inhibitor project, biochemical, absorbance, full deck; GDH-TPI coupled enzyme counterscreen, NADH absorbance; inhibition, % at 4.8 µM; 360,000 compounds, 1.2% hits; AID 588335, 2011;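 further: 0% = DMSO wells and 100% = wells lacking the enzyme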
# Mtb betalactam: beta-lactam sensitization of Mtb H37Rv, H37Rv; M. tuberculosis H37Rv growth with meropenem, percent inhibition; inhibition, % at 25 µM; 330,000 compounds, 0.27% hits; call rule not given here;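 further: growth measured after seven days incubation then overnight dye step; 0% = bacteria only wells and 100% = bacteria with antibiotic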
# Mtb FBA inh conf: M. tuberculosis aldolase blockers, biochemical, fluorescence, strain H37Rv, confirmation; shares compounds with FBA Mtb inh; purified M. tuberculosis FBA, fluorescence read-out; inhibition, % at 1 µM; 5,600 compounds, 78% hits; AID 651616, 2012; in the data active means inhibition above about 27%;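 further: 0% = vehicle wells and 100% = reference inhibitor wells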
# GDH-TPI counter-2: GDH-TPI coupling enzyme inhibitors, artefact control for M. tuberculosis FBA inhibitor project, biochemical, fluorescence, high throughput; shares compounds with FBA Mtb inh; GDH-TPI coupled enzyme counterscreen; inhibition, % at 1 µM; 5,600 compounds, 81% hits; AID 652141, 2013; in the data active means inhibition above about 10%
# * hit, by the source's call; nt = not tested or not shown; + = active, no number. Unless noted, no stated cut-off is given here; in the data, active means inhibition above about 30%; inactive means the rest.
SMILES,FBA Mtb inh,CCHF vOTU inh,RecA splice inh,GDH-TPI counter-1,Mtb betalactam,Mtb FBA inh conf,GDH-TPI counter-2
CS(=O)(=O)c1ccc(Cl)c(C(=O)NC2CCSc3ccccc32)c1 (stereo unspecified),63.8*,4.2,1.4,0.0,4.5,8.9,-4.7
CCCCn1nc2cc(C(=O)NCc3ccc4c(c3)OCO4)ccc2c1OCC,33.9*,-21.8,-1.8,-0.9,-0.5,175.8*,140.5*
CC(C)NC(=O)CCn1nnc(-c2cccs2)n1,nt,7.4,nt,nt,nt,nt,nt
COc1ccc(/C=N\NC(=O)c2ccccc2)cc1COc1ccccc1,1.0,7.5,0.6,8.1,-6.4,nt,nt
Fc1cccc(NC(=S)NNc2c3ccccc3nc3ccccc23)c1,50.2*,-26.0,-7.8,10.2,nt,187.2*,131.6*
COC(=O)c1ccc(Cn2ccc3ccc(-c4ccc5ccn(C(=O)c6ccc(C)cc6)c5c4)cc32)cc1,nt,8.3,nt,nt,nt,nt,nt
CC1CCCCN1Cc1c(O)ccc2c(=O)c(-c3ccc(Cl)cc3Cl)coc12 (stereo unspecified),61.7*,-81.1,-3.7,18.2,-8.0,+,+
COc1ccc(-c2sc3cc4c(cc3c2C#CCO)OCO4)cc1,9.6,-9.7,nt,2.5,63.0,nt,nt
COC(=O)CN1CCN(C(=O)c2csc(N3CCOCC3)n2)CC1,nt,13.8,nt,nt,nt,nt,nt
CCc1csc(N2[C@H](CN(CCOC)S(=O)(=O)c3ccccc3[N+](=O)[O-])[C@H](c3ccccc3)[C@@H]2CO)n1,nt,-0.8,nt,nt,nt,nt,nt
CC1(C)CC(n2c(NCCO)nc3c(c2=O)C2(CCCC2)Cc2ccccc2-3)CCO1 (stereo unspecified),38.0*,-12.4,5.8,11.5,28.1,+,193.2*
NC(N)=NCCCC(NC(=O)c1ccccc1)C(=O)Nc1ccc([N+](=O)[O-])cc1 (stereo unspecified),-3.6,7.4,0.0,17.9,4.6,nt,nt
CCOC(=O)c1cc(-c2ccc(OC(F)F)cc2)nc2c1c(=O)[nH]c(=O)n2C,50.0*,-28.8,-2.2,9.6,-0.1,159.1*,130.0*
CCOC(=O)c1cc(-c2ccc(Cl)cc2)nc2c1c(=O)[nH]c(=O)n2CCOC,53.4*,-8.7,-1.2,6.6,-5.1,68.2*,46.2*
CCCN(CCC)CCNC(=O)c1cc2c(-c3ccccc3F)nn(C)c2s1,86.9*,-6.4,0.6,6.7,2.3,100.0*,81.2*
O=[N+]([O-])c1ccc2c(c1)S(=O)c1ccccc1-2 (stereo unspecified),27.1*,6.0,2.4,26.5,-4.2,146.6*,109.9*
CCOc1cc(S(=O)(=O)NCc2ccccc2)c(OCC)cc1-n1cnnn1,49.0*,-14.3,5.6,-7.0,-5.3,131.7*,110.8*
Cn1nc(-c2ccc(Cl)cc2)c2cc(C(=O)NC3CC3)sc21,9.2,2.9,nt,19.7,2.2,nt,nt
CCOC(=O)COc1ccccc1C1Nc2ccccc2C(=O)N1c1cccc(Cl)c1 (stereo unspecified),36.4*,-42.3,4.3,6.1,9.7,+,+
CC1N(C)c2cccc3cccc(c23)N1C,103.1*,-122.5,-0.5,3.0,-6.3,195.8*,128.0*
Cc1ccc(-c2cc(C(=O)NCCc3ccc(S(N)(=O)=O)cc3)c3ccccc3n2)cc1,34.1*,-22.1,1.7,13.0,24.5,176.7*,179.0*
CC(NCc1ccco1)C(=O)N1CCN(Cc2ccccc2F)CC1 (stereo unspecified),nt,-5.3,nt,nt,nt,nt,nt
CCOC(=O)c1ccc(C(=O)OCC)c(NC(=S)Nc2ccc([N+](=O)[O-])cc2OC)c1,31.5*,-39.7,0.1,19.5,0.6,-4.2,-5.8
O=C(N/N=C/c1cc(Cl)ccc1O)c1ccc(Br)cc1,26.9*,10.6,nt,11.5,0.7,77.9*,56.6*
Nc1nc2c(ncn2[C@@H]2O[C@H](C(=O)N[C@H](Cc3ccccc3)C(=O)NC3CCCCC3)[C@@H](O)[C@H]2O)c(=O)[nH]1,nt,8.6,nt,nt,nt,nt,nt
COc1cccc2c(=O)c(C(=O)NCc3cccs3)c[nH]c12,34.2*,-33.8,-3.4,12.2,3.5,32.3*,26.0*
O=C(Nc1ccc(F)cc1)OCc1cn(Cc2ccc(C(F)(F)F)cc2)nn1,nt,4.5,nt,nt,nt,nt,nt

# Screens deposited in PubChem by several laboratories.
